Compound activity deposited in PubChem BioAssay by Johns Hopkins Ion Channel Center.
KCNQ2 pot – potentiators of rat KCNQ2 potassium channel. B-score at 10 µM. CHO-K1 KCNQ2, FluxOR thallium flux fluorescence; stronger effect = higher value. Potassium voltage-gated channel subfamily KQT member 2 (Rattus norvegicus), O88943. hit rate 0.54% among 310,000;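 active means fluorescence ratio B-score at least 3 SD of library B-scores, with initial fluorescence B-score within 3 of them, cut at about 5.3 in these data; same plate scores as AID 2156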;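 further: B-score of peak minus minimum over baseline fluorescence ratio after K+ and Tl+ stimulus; positive B-score means potentiation of KCNQ2 with more thallium influx and brighter signal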
KCNQ2 inh – rat KCNQ2 potassium channel inhibitors, primary screen, cell-based, CHO-K1, FluxOR thallium flux, B-score. Potassium voltage-gated channel subfamily KQT member 2 (Rattus norvegicus), O88943. 20 min; stronger effect = lower value. B-score at 10 µM. hit rate 1.1% among 310,000. AID 2156, 2009;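 active means fluorescence ratio B-score at most minus 3 library SDs, with starting brightness B-score within 2 library SDs, cut at about -5.5 in these data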
Kir21 confirm – mouse Kir2.1 channel blockers, retest, confirmation, cell-based, FluxOR thallium flux, duplicate; shares compounds with KCNQ2 pot; Kir2.1-expressing cells, FluxOR thallium flux fluorescence; stronger effect = lower value; Tl flux remaining, % of negative control (stronger effect = lower value), % at 10 µM; hit rate 41% among 2,300; AID 2032, 2009;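 active means Primary-screen hit whose thallium flux fell at least 3 control SD below untreated wells in both duplicates, with normal baseline fluorescence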
HEK293 ctr – alters thallium flux in parental HEK293 cells, Kir2.1 counter-screen; shares compounds with KCNQ2 pot; FluxOR thallium flux fluorescence; 0% = unstimulated blank wells; FluxOR signal as % of negative control (100 = no effect), % at 10 µM; hit rate 19% among 2,300;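 active means dye signal at least 3 control SD above or below untreated wells in both duplicates, raw fluorescence within 3, either direction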;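 further: percent is based on the flux ratio of peak minus minimum fluorescence over baseline F0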
CHO-K1 ctr – nonspecific thallium flux increase in parental CHO-K1, confirmation, counter-screen for KCNQ2 potentiator project, cell-based, FluxOR thallium flux, duplicate; AID 2282, 2010; shares compounds with KCNQ2 pot; activity increase over 3SD of controls, % at 10 µM; hit rate 43% among 1,200; parental CHO-K1 cells, FluxOR thallium flux fluorescence; zero = vehicle mean+3SD, 100% = vehicle-minus-blank window;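 active means signal rise of at least 3 SD above the untreated control mean, in both duplicate wells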;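 further: counter screen of KCNQ2 potentiator hits so any rise reflects channel-independent effects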
KCNQ1 pot spec – human KCNQ1 channel potentiation off-target, confirmation, selectivity assay for KCNQ2 potentiator project, cell-based, CHO, FluxOR thallium flux. AID 2283, 2010. hit rate 28% among 1,200. CHO KCNQ1 stable, FluxOR thallium flux fluorescence; beyond 3SD, as % of vehicle-control signal. shares compounds with KCNQ2 pot. activation over 3SD threshold, % at 10 µM;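 active means fluorescence ratio rise of at least 3 SD of vehicle wells above their mean, in both replicate wells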
KCNQ2 pot conf – rat KCNQ2 channel potentiators, confirmation, cell-based, CHO, FluxOR thallium flux, duplicate | shares compounds with KCNQ2 pot | CHO-KCNQ2 cells, FluxOR thallium flux fluorescence | potentiation, less the hit threshold, % at 10 µM | hit rate 68% among 1,200;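 active means fluorescence ratio rising 3 SD or more over the vehicle control mean in both replicates, plus primary screen hit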;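 further: peak minus minimum thallium fluorescence divided by baseline after K/Tl stimulus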
Kir2-1 sel – mouse Kir2.1 channel activation off-target, confirmation, selectivity assay for KCNQ2 potentiator project, cell-based, HEK293, FluxOR thallium flux | hit rate 2% among 1,200 | shares compounds with KCNQ2 pot | HEK293 Kir2.1, FluxOR thallium flux fluorescence | activity over 3SD threshold, % at 10 µM | AID 2345, 2010;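 active means fluorescence ratio rise of at least 3 SD above the vehicle-control mean, seen in both replicates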
KCNQ2 W236L MoA – potentiators of retigabine-insensitive KCNQ2 W236L, mechanism study for KCNQ2 potentiator project, cell-based, rat KCNQ2 W236L, CHO, automated patch clamp | shares compounds with KCNQ2 pot | automated patch clamp current | current increase over 3SD of negative controls (%), stronger effect = higher value, % at 25 µM | hit rate 10% among 940 | AID 2558, 2010;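 active means current increase at least 3 SD of the untreated controls above them in both duplicate recordings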
Target sequence (O88943 whole entry W236L, looked up): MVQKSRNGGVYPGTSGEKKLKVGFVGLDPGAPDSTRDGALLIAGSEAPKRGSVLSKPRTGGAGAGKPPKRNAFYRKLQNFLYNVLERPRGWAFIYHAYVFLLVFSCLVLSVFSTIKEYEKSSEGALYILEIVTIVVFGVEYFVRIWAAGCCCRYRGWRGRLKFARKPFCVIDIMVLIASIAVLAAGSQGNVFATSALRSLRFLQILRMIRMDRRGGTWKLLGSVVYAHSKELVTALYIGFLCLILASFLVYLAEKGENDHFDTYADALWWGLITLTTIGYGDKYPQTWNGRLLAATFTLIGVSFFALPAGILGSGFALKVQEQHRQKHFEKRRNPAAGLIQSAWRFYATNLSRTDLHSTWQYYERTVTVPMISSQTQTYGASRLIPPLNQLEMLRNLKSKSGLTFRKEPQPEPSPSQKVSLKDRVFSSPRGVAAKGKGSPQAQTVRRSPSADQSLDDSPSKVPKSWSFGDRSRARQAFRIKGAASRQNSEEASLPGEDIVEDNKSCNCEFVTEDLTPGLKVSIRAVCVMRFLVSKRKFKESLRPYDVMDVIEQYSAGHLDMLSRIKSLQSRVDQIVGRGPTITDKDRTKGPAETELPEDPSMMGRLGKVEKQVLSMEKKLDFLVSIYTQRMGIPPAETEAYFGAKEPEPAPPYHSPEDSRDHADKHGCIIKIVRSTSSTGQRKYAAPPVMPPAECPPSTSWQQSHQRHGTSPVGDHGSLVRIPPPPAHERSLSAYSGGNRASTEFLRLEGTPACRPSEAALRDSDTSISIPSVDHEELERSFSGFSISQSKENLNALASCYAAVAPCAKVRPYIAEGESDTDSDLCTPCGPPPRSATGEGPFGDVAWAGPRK
Each line names hits and unclear results; the compound was inactive in the other large screens (follow-up assays come after a bar, where shown). This is a sample that favours compounds with a hit; in the whole collection about 1.6% have one here.

Cc1cccc(/C(N)=N/OC(=O)Cc2ccccc2)c1	none
CCn1c(SCc2cccc(C)c2)nnc1-c1ccccc1	none (no result: KCNQ2 pot) | Kir21 confirm 57% | HEK293 ctr inactive
COc1cccc(/C=C(/C(=O)OCC(=O)NCC2CCCO2)c2ccccc2)c1 (configuration not stated)	none (no result: KCNQ2 pot)
O=C1NC2(CCCCCC2)C(=O)N1Cc1ccccc1	KCNQ2 pot 5.6 | Kir21 confirm inactive | HEK293 ctr inactive | CHO-K1 ctr inactive | KCNQ1 pot spec inactive | KCNQ2 pot conf inactive | Kir2-1 sel inactive
CCC1(C)Cc2c(sc3nnn(CC(=O)Nc4ccccc4)c(=O)c23)CO1 (configuration not stated)	KCNQ2 pot 19 | Kir21 confirm inactive | HEK293 ctr inactive | CHO-K1 ctr inactive | KCNQ1 pot spec 26.6 | KCNQ2 pot conf 41.2 | Kir2-1 sel inactive | KCNQ2 W236L MoA inactive
Cc1onc(-c2c(F)cccc2Cl)c1C(=O)c1ccc(F)cc1	none (no result: KCNQ2 pot)
O=C(CSc1ccccc1)Nc1ccccc1N1CCOCC1	none (no result: KCNQ2 pot) | Kir21 confirm inactive | HEK293 ctr inactive
CN(C)/C=N/c1sc2c(c1C#N)CCCCC2	none
COc1ccccc1CNCc1cc(OC)c(OC)cc1OC	none
S=c1nc[nH]c2c1sc1nc(N3CCOCC3)c3c(c12)CCCC3	KCNQ2 pot 12 | Kir21 confirm inactive | HEK293 ctr 270.0% | CHO-K1 ctr 35.8 | KCNQ1 pot spec inactive | KCNQ2 pot conf 60.2 | Kir2-1 sel inactive | KCNQ2 W236L MoA inactive
CC(O)CNCCCOc1ccc(Cl)cc1C(C)(C)C (configuration not stated)	none (no result: KCNQ2 pot) | Kir21 confirm 32% | HEK293 ctr inactive
CCCn1c(SCC(=O)Nc2nnc(CC)s2)nnc1-c1ccncc1	none
Oc1c(Cl)cc(Cl)cc1C=Nc1ccc2c(c1)OCCO2	KCNQ2 pot 8.5 | Kir21 confirm inactive | HEK293 ctr inactive | CHO-K1 ctr 92 | KCNQ1 pot spec inactive | KCNQ2 pot conf inactive | Kir2-1 sel inactive | KCNQ2 W236L MoA inactive
COCCCNS(=O)(=O)c1cc2c3c(c1)C(C)C(=O)N3CCC2 (configuration not stated)	none (no result: KCNQ2 pot)
Cc1ccc(C(=O)N2CCN(c3ccccc3)CC2)cc1S(=O)(=O)N1CCCC1	none | Kir21 confirm inactive | HEK293 ctr inactive
O=C(N=C1SC2CS(=O)(=O)CC2N1c1ccccc1Cl)C1CCCO1 (configuration not stated)	none (no result: KCNQ2 pot)
COc1ccc2sc(NC(=O)c3ccco3)nc2c1	none
COc1ccc(C(=O)C2CCCN(C(=O)/C=C/c3ccccn3)C2)c(C)c1 (configuration not stated)	none (no result: KCNQ2 pot)
COC(=O)C1=CN(c2ccc(F)cc2)C=C(C(=O)OC)C1c1ccc([N+](=O)[O-])cc1	none (no result: KCNQ2 pot)
COc1ccc(CCC(=O)NCc2cccc(C(F)(F)F)c2)cc1	KCNQ2 pot 6.7 | Kir21 confirm inactive | HEK293 ctr inactive | CHO-K1 ctr 24 | KCNQ1 pot spec inactive | KCNQ2 pot conf inactive | Kir2-1 sel inactive | KCNQ2 W236L MoA inactive
Cc1nn(C)c(C)c1/C=C1/SC(=S)NC1=O	none
C[C@H](NC(=O)c1nc[nH]c1C(=O)NCC(=O)OCc1ccccc1)c1ccccc1	none (no result: KCNQ2 pot)
COc1ccc(NC(=O)c2cc(C)nc3ccccc23)c(OC)c1	none (no result: KCNQ2 pot)
CCOc1c(Cl)cc(C(=O)Nc2ccccc2-c2ccccc2)cc1Cl	none (no result: KCNQ2 pot)
O=C(O)/C=C/C(=O)Nc1ccc(C2(c3ccc(NC(=O)/C=C/C(=O)O)cc3)c3ccccc3-c3ccccc32)cc1	none
O=C(C[n+]1cccc2ccccc21)c1ccc(Br)cc1	none
Cc1cccc(N2CC(C(=O)NCCC3=CCCCC3)CC2=O)c1C (configuration not stated)	none (no result: KCNQ2 pot)
COc1ccc(C2CC(c3ccccc3)=NN2C(=O)CCCC(=O)O)cc1 (configuration not stated)	none
CC(=O)N(CCC(c1ccccc1)c1ccco1)Cc1cccs1 (configuration not stated)	KCNQ2 inh -7.79 | Kir21 confirm 47.0% | HEK293 ctr inactive
N#CC1=C(SCc2ccccc2)NC(=O)CC1c1ccco1 (configuration not stated)	none (no result: KCNQ2 pot) | Kir21 confirm 41% | HEK293 ctr inactive
C=CCNC(=O)c1c(CSc2ccc(Cl)cc2)noc1C(=O)NCc1ccccc1	none (no result: KCNQ2 pot)
CCC(=O)N1CCc2cc(Br)cc(S(=O)(=O)NCc3ccccc3OC)c21	none
CC1CCN(S(=O)(=O)c2cc(C(=O)Nc3ccccn3)ccc2Br)CC1	none
O=C(COc1ccccc1)Nc1ccccc1N1CCCCC1	none (no result: KCNQ2 pot)
CCOC(=O)CN1C(=O)N[C@@H](c2cccc(F)c2)C(C(=O)OC)=C1C	none (no result: KCNQ2 pot) | Kir21 confirm inactive | HEK293 ctr inactive
Cc1cccc(C)c1NC(=O)c1ccc(-n2cnnn2)cc1	KCNQ2 pot 13 | Kir21 confirm inactive | HEK293 ctr inactive | CHO-K1 ctr inactive | KCNQ1 pot spec inactive | KCNQ2 pot conf inactive | Kir2-1 sel inactive
CO/N=C(/CS(=O)c1ccc(Br)cc1)c1ccc(OC)cc1 (configuration not stated)	none (no result: KCNQ2 pot) | Kir21 confirm 50% | HEK293 ctr inactive
CC1=CC(=O)C(C(C)=Nc2ccccc2Cl)C(=O)O1 (configuration not stated)	none (no result: KCNQ2 pot)
CN(C)CCC(=O)c1ccc(F)cc1	none (no result: KCNQ2 pot)
O=C(O)c1cccc(NN=C2c3ccccc3-c3ccccc32)c1	none (no result: KCNQ2 pot)
COc1ccc(CCNc2ncnc3sc(C)cc23)cc1OC	none (no result: KCNQ2 pot) | Kir21 confirm 65% | HEK293 ctr inactive
Cc1ccc(C(C)NC(=O)c2ccc3c(c2)OCO3)cc1C (configuration not stated)	KCNQ2 pot 10 | Kir21 confirm inactive | HEK293 ctr inactive | CHO-K1 ctr inactive | KCNQ1 pot spec inactive | KCNQ2 pot conf 52 | Kir2-1 sel inactive | KCNQ2 W236L MoA inactive
COc1ccc(CNCC(O)(c2ccccc2)c2ccccc2)cc1	none (no result: KCNQ2 pot) | Kir21 confirm 55.5% | HEK293 ctr inactive
CCOc1ccc(S(=O)(=O)Nc2ccc(F)cc2)c(C)c1C	none
O=C(Nc1ccc(F)cc1)c1oc2ccccc2c1NC(=O)C1CC1	none (no result: KCNQ2 pot)
